Assay results reported in publication PMC9911399, “Two distinct binding modes provide the RNA-binding protein RbFox with extraordinary sequence specificity”.
Changes are numbered by the printed parent chain; changes in the protein carry UniProt numbers. The full ranking holds about 16,000 sequences; the median of “ka relative to ugcaugu” is about 0.096, and the highest 2% start at about 0.35. The entries come from a sample that favours the highest values as a whole.

T1: RBFOX1 RRM RbFoxmut (Fox-RRM*) (Homo sapiens, UniProt Q9NWB1 109-208, R118D;E147R;N151S;E152T)
T1 sequence: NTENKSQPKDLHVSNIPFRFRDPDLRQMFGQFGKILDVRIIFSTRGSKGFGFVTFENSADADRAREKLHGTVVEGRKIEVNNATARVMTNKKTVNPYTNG

B1: AUGUAAA (DNA:RNA)
RNA: GGGAGACCGGAAUUCAGAUUGUCCAUGUAAAUUAAAUCCCGUCGUAGCCACCA
DNA 1: CAATCTGAATTCCGGTCTCCC
DNA 2: TGGTGGCTACGACGGGATT
B2: AUGUAUG (DNA:RNA)
RNA: B1 RNA with A30U, A31G
DNA 1: CAATCTGAATTCCGGTCTCCC
DNA 2: TGGTGGCTACGACGGGATT
B3: AUAUGUA (DNA:RNA)
RNA: B1 RNA with G27A, A29G, A30U
DNA 1: CAATCTGAATTCCGGTCTCCC
DNA 2: TGGTGGCTACGACGGGATT
B4: AUGUAUC (DNA:RNA)
RNA: B1 RNA with A30U, A31C
DNA 1: CAATCTGAATTCCGGTCTCCC
DNA 2: TGGTGGCTACGACGGGATT
B5: ACGUAUC (DNA:RNA)
RNA: B1 RNA with U26C, A30U, A31C
DNA 1: CAATCTGAATTCCGGTCTCCC
DNA 2: TGGTGGCTACGACGGGATT
B6: AUGUAGA (DNA:RNA)
RNA: B1 RNA with A30G
DNA 1: CAATCTGAATTCCGGTCTCCC
DNA 2: TGGTGGCTACGACGGGATT
B7: UAUUAUG (DNA:RNA)
RNA: B1 RNA with A25U, U26A, G27U, A30U, A31G
DNA 1: CAATCTGAATTCCGGTCTCCC
DNA 2: TGGTGGCTACGACGGGATT
B8: UAAGUUC (DNA:RNA)
RNA: GGGAGACCGGAAUUCAGAUUGUCCUAAGUUCUUAAAUCCCGUCGUAGCCACCA
DNA 1: CAATCTGAATTCCGGTCTCCC
DNA 2: TGGTGGCTACGACGGGATT
B9: GGAUAGG (DNA:RNA)
RNA: B1 RNA with A25G, U26G, G27A, A30G, A31G
DNA 1: CAATCTGAATTCCGGTCTCCC
DNA 2: TGGTGGCTACGACGGGATT
B10: UUGUAUU (DNA:RNA)
RNA: B1 RNA with A25U, A30U, A31U
DNA 1: CAATCTGAATTCCGGTCTCCC
DNA 2: TGGTGGCTACGACGGGATT
B11: CCCGAGU (DNA:RNA)
RNA: B1 RNA with A25C, U26C, G27C, U28G, A30G, A31U
DNA 1: CAATCTGAATTCCGGTCTCCC
DNA 2: TGGTGGCTACGACGGGATT
B12: UCAGAUC (DNA:RNA)
RNA: B8 RNA with A26C, U29A
DNA 1: CAATCTGAATTCCGGTCTCCC
DNA 2: TGGTGGCTACGACGGGATT
B13: UCGCAUA (DNA:RNA)
RNA: B1 RNA with A25U, U26C, U28C, A30U
DNA 1: CAATCTGAATTCCGGTCTCCC
DNA 2: TGGTGGCTACGACGGGATT
B14: UCGCAUC (DNA:RNA)
RNA: B8 RNA with A26C, A27G, G28C, U29A
DNA 1: CAATCTGAATTCCGGTCTCCC
DNA 2: TGGTGGCTACGACGGGATT
B15: UCGCAGA (DNA:RNA)
RNA: B1 RNA with A25U, U26C, U28C, A30G
DNA 1: CAATCTGAATTCCGGTCTCCC
DNA 2: TGGTGGCTACGACGGGATT
B16: UCGCAUG (DNA:RNA)
RNA: B1 RNA with A25U, U26C, U28C, A30U, A31G
DNA 1: CAATCTGAATTCCGGTCTCCC
DNA 2: TGGTGGCTACGACGGGATT
B17: UCGCGCA (DNA:RNA)
RNA: B1 RNA with A25U, U26C, U28C, A29G, A30C
DNA 1: CAATCTGAATTCCGGTCTCCC
DNA 2: TGGTGGCTACGACGGGATT
B18: UGAACAA (DNA:RNA)
RNA: B1 RNA with A25U, U26G, G27A, U28A, A29C
DNA 1: CAATCTGAATTCCGGTCTCCC
DNA 2: TGGTGGCTACGACGGGATT
B19: AUUUACA (DNA:RNA)
RNA: B1 RNA with G27U, A30C
DNA 1: CAATCTGAATTCCGGTCTCCC
DNA 2: TGGTGGCTACGACGGGATT
B20: UGAUGCG (DNA:RNA)
RNA: B8 RNA with A26G, G28U, U29G, U30C, C31G
DNA 1: CAATCTGAATTCCGGTCTCCC
DNA 2: TGGTGGCTACGACGGGATT

target: T1, RBFOX1 RRM RbFoxmut (Fox-RRM*); test: EMSA; HiTS-Eq, 1 nM pool, 10 min; buffer printed only for the single-RNA assays: 10 mM Tris pH 7.5, 150 mM NaCl, 3.4 mM EDTA, 0.001% NP-40, 30 C; conditions: tags: His6 N-terminal (pET28a); label: 5' 32P
Method in brief: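 Purified wild-type or mutant RbFox RRM at increasing concentrations was equilibrated with 1 nM of 5′-radiolabelled RNA carrying 7 randomized nucleotides for 10 min in 50 µL. Unbound RNA was separated by 8% native PAGE and sequenced. Relative association constants came from read-count changes of each RNA species compared with the control reaction, normalised to the cognate motif.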

Question: How did the binding signal turn out when B1 was run?
Answer: Its binding signal is 0.169 KA relative to UGCAUGU.

Question: For B2, which binding signal is on record?
Answer: Its binding signal is 1.19 KA relative to UGCAUGU.

Question: For B3, which binding signal is on record?
Answer: Its binding signal is 0.261 KA relative to UGCAUGU.

Question: B4 was tested. Which binding signal did it give?
Answer: Its binding signal is 0.407 KA relative to UGCAUGU.

Question: Which binding signal does the source give for B5 here?
Answer: The binding signal was 0.185 KA relative to UGCAUGU.

Question: B6 was tested. Which binding signal did it give?
Answer: The binding signal was 0.152 KA relative to UGCAUGU.

Question: For B7, which binding signal is on record?
Answer: The binding signal was 0.158 KA relative to UGCAUGU.

Question: Which binding signal does the source give for B8 here?
Answer: Its binding signal is 0.0634 KA relative to UGCAUGU.

Question: How did the binding signal turn out when B9 was run?
Answer: The binding signal was 0.0913 KA relative to UGCAUGU.

Question: B10 was tested. Which binding signal did it give?
Answer: Its binding signal is 0.171 KA relative to UGCAUGU.

Question: With B11 as the binder, how does the binding signal read?
Answer: Its binding signal is 0.094 KA relative to UGCAUGU.

Question: With B12 as the binder, how does the binding signal read?
Answer: The binding signal was 0.0785 KA relative to UGCAUGU.

Question: Which binding signal does the source give for B13 here?
Answer: The binding signal was 0.125 KA relative to UGCAUGU.

Question: How did the binding signal turn out when B14 was run?
Answer: Its binding signal is 0.597 KA relative to UGCAUGU.

Question: Which binding signal does the source give for B15 here?
Answer: Its binding signal is 0.0842 KA relative to UGCAUGU.

Question: B16 was tested. Which binding signal did it give?
Answer: The binding signal was 1.06 KA relative to UGCAUGU.

Question: With B17 as the binder, how does the binding signal read?
Answer: Its binding signal is 0.104 KA relative to UGCAUGU.

Question: B18 was tested. Which binding signal did it give?
Answer: The binding signal was 0.047 KA relative to UGCAUGU.

Question: For B19, which binding signal is on record?
Answer: Its binding signal is 0.119 KA relative to UGCAUGU.

Question: With B20 as the binder, how does the binding signal read?
Answer: The binding signal was 0.141 KA relative to UGCAUGU.
